In the library only some 8% were active in any assay of this set; here they are far more common.
SARS PLP yeast: inhibitors of SARS-CoV papain-like protease in yeast; 330,000 tested, 0.19% active; S. cerevisiae expressing SARS-CoV PLpro, growth rescue; Potency, µM (top dose mostly 32.9 µM), without a hit: top-dose activity, positive = growth rescue, actives largely listed as activators; calls by dose curve; further: potency means the concentration at half of the fitted maximal effect; 0% is about no effect; nearly all actives have a fitted effect of over 55% in size
HCMV antiviral: blocks human cytomegalovirus replication; activity change, negative = inhibition, % at 57.5 µM; 410,000 tested, 4.5% active; AID 1259415; HFF cells, HCMV-luciferase reporter, 72 h; stronger effect = lower value; in the data active means activity change below about -60%; inconclusive means no clear call, values can overlap the other calls; inactive means above about -39%; further: on the % scale 0 is the no-effect control and ±100 the full control effect
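Inhibition of viral replication was scored as loss of reporter luminescence in HFFs infected with HCMV-luciferase (MOI 1 PFU/cell) for 72 h; compounds tested at 2 doses, normalized to buffer and Salinomycin controls.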
Lassa entry inh: Lassa virus entry inhibition; Lassa virus pseudotype entry inhibition, cell reporter; 300,000 tested, 1.2% active; AID 540256; Potency, µM (series often up to 37.9 µM), without a hit: top-dose activity change, negative = inhibition, hits mostly inhibitors; calls by dose curve; tested in HEK293 cells; further: potency means the concentration at half of the fitted maximal effect; on the % scale 0 is the no-effect control and ±100 the full control effect; nearly all actives have a fitted effect of over 50% in size
HCV inh: inhibitors of hepatitis C virus infection; 340,000 tested, 3.4% active; Potency, µM (doses to about 41.8 µM), without a hit: at the top dose activity change, negative = inhibition, most hits filed as inhibitors; Huh7.5.1 HCVcc-Cre infection, luciferase reporter, 44 h; active means well fitted inhibition curve with a large enough effect; inconclusive means small, poorly fitted or top-dose-only effect, or another doubt; inactive means no such curve, though single readings can be large or run the other way; further: potency means the concentration at half of the fitted maximal effect; on the % scale 0 is the no-effect control and ±100 the full control effect
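Whole-lifecycle infectious HCVcc-Cre system; cells 1,000/well, compound then virus (~0.5 moi) added 4 h after plating, 44 h culture. Luciferase read 15 sec following 15 min substrate incubation, room temp.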
Marburg entry inh: Marburg virus entry inhibition. 300,000 tested, 1.8% active. Potency, µM (doses to about 37.8 µM), for the others: at the top dose activity change, negative = inhibition, actives largely listed as inhibitors. Marburg virus pseudotyped entry inhibition, cell reporter; calls by dose curve; tested in HEK293 cells; further: potency means the concentration at half of the fitted maximal effect; on the % scale 0 is the no-effect control and ±100 the full control effect
FMDV inh: antivirals against foot and mouth disease virus; 410,000 tested, 1.2% active; AID 1159524; Potency, µM (series often up to 57.9 µM), for inactives: top-dose activity change, negative = inhibition, most hits filed as inhibitors; FMDV antiviral cell-based qHTS; calls by dose curve; tested in HEK293T cells; further: read-out not given here; potency means the concentration at half of the fitted maximal effect; on the % scale 0 is the no-effect control and ±100 the full control effect; nearly all actives have a fitted effect of over 45% in size
* hit, by the source's call; [ ] = remark or other dose.

`COc1ccc(/C=N/NS(=O)(=O)c2ccc(F)cc2)cc1COc1cc(F)ccc1[N+](=O)[O-]` gave SARS PLP yeast 0%, HCMV antiviral -66*, Lassa entry inh -17%[46.1 µM], HCV inh inconclusive, Marburg entry inh -23%[46.1 µM] and FMDV inh -15%.
Screening Cc1ccc(NC(=O)CN2C=NS(=O)(=O)c3ccccc32)cc1 returned HCMV antiviral -1, Lassa entry inh 23%[46.1 µM] and FMDV inh 35%.
`COc1cc2c(c(OC)c1)[C@H](C=Cc1ccccc1)[C@@H]([C@H](O)CO)OC2` gave Marburg entry inh 17%[14.2 µM].
Cc1nn(-c2ccccc2)c2nc(C3CC3)cc(C(=O)Nc3cccc(F)c3)c12 was read as HCMV antiviral -67*, Lassa entry inh inconclusive and FMDV inh inconclusive.
Screening COc1ccc(Oc2ccc(/C=C/C(=O)c3cccc(OC)c3)cc2[N+](=O)[O-])cc1 returned SARS PLP yeast -6%, HCMV antiviral inconclusive, Lassa entry inh inconclusive, HCV inh inconclusive, Marburg entry inh inconclusive and FMDV inh 32µM*.
`C[C@H]1C[C@@H](C)O[C@@]2(C1)C(=O)N(CC1CC1)c1ccccc12` gave Marburg entry inh -21%[14.2 µM].
Screening N=c1c(C(=O)NCc2ccc(F)cc2)cc2c(=O)n3ccccc3nc2n1Cc1ccco1 returned SARS PLP yeast -21%, HCMV antiviral 32, Lassa entry inh 1%, HCV inh 1µM*, Marburg entry inh inconclusive and FMDV inh inconclusive.
Screening COc1cc(NC(=O)C2=C(N3CCOCC3)/C(=C\c3ccc(Br)cc3)CC2)cc(OC)c1OC returned SARS PLP yeast 5%, HCMV antiviral 22, Lassa entry inh -10%, HCV inh 5%, Marburg entry inh inconclusive and FMDV inh inconclusive.
For Cc1ccc(NC(=O)Nc2cc3c(cc2N2CCCCC2)n(C)c(=O)n3C)cc1Cl the results were HCMV antiviral -99*, Lassa entry inh inconclusive, Marburg entry inh -18%[46.1 µM] and FMDV inh inconclusive.
For Cc1cccc2c(N3CCCC3)nc(CNS(=O)(=O)c3ccc4ccccc4c3)nc12 the results were FMDV inh 4%.
For CC(=O)c1ccc(NC(=O)c2ccc3c(=O)n4c(nc3c2)CCCCC4)cc1 the results were SARS PLP yeast 3%, HCMV antiviral -31, HCV inh inconclusive and FMDV inh inconclusive.
O=C1Nc2cc(C(=O)NCCCN3CCCC3)ccc2S/C1=C\c1ccccc1 was read as SARS PLP yeast -7%, HCMV antiviral inconclusive, HCV inh 11µM* and FMDV inh -24%.
`CN(C(=O)Nc1cccc(C(F)(F)F)c1)C1CCCCC1` gave SARS PLP yeast -1%, HCMV antiviral -63*, Lassa entry inh inconclusive, HCV inh 1%, Marburg entry inh -5%[46.1 µM] and FMDV inh 20%.
Cc1ccc(-n2cc(C(=O)OCc3ccc(Cl)cc3)c3ccccc3c2=O)cc1 was read as HCMV antiviral 13, Lassa entry inh 24%[46.1 µM] and FMDV inh -21%.
For CCC1CN(C(=O)N2CCC(C(=O)NCc3ccccc3OC)CC2)c2ccccc2O1 (stereo not given) the results were SARS PLP yeast -3%, HCMV antiviral -12, HCV inh 16µM* and FMDV inh -15%.
`CCOc1ccc(CCNC(=O)c2ccc3c(c2)c(C)c(C)n3C)cc1` gave HCMV antiviral 0, Lassa entry inh inconclusive and FMDV inh -3%.
For CNc1cc(N2CCCCCC2)ccc1[N+](=O)[O-] the results were SARS PLP yeast -10%, HCMV antiviral -39, Lassa entry inh -24%, HCV inh -23% and Marburg entry inh -17%.
`CCOC(=O)c1cc2c(=O)n3ccccc3nc2n(Cc2ccco2)c1=NC(=O)c1cc(C)cc(C)c1` gave HCMV antiviral -77*, Lassa entry inh inconclusive, Marburg entry inh 27%[46.1 µM] and FMDV inh 0%.
`O=c1c(Br)ccc(Br)cc1Br` gave HCMV antiviral -77*, Lassa entry inh inconclusive, HCV inh inconclusive, Marburg entry inh 4.5µM* and FMDV inh 20µM*.
CCCCCNC(=O)c1ccc2c(=O)n(CCc3ccccc3)c(=O)[nH]c2c1 was read as HCMV antiviral 0, Lassa entry inh -1%[46.1 µM], Marburg entry inh -2%[46.1 µM] and FMDV inh 5%.
For Cc1ccc(CCNC(=O)Cn2ncc3c(=O)oc4ccccc4c32)cc1 the results were HCMV antiviral -1, Lassa entry inh 6%[46.1 µM], Marburg entry inh 18%[46.1 µM] and FMDV inh -12%.
For C=CCc1c(C)nc2nc(SCC(=O)Nc3cccc(Cl)c3)nn2c1C the results were HCMV antiviral inconclusive, Lassa entry inh 8%[46.1 µM] and FMDV inh inconclusive.
CNCCCCCCCCSc1nc(C(C)C)ccc1C(=O)c1cccs1 was read as FMDV inh 49%.
`Cc1ccc(-c2noc(CSc3nnc(CCc4ccccc4)n3-c3ccccc3)n2)cc1` gave SARS PLP yeast -2%, HCMV antiviral -35, Lassa entry inh inconclusive, HCV inh inconclusive, Marburg entry inh inconclusive and FMDV inh -23%.
For O=[N+]([O-])c1cccc(-c2ccc(/C=N/Nc3nc(N4CCCCC4)nc(N4CCCCC4)n3)o2)c1 the results were SARS PLP yeast -1%, HCMV antiviral -6, Lassa entry inh inconclusive, HCV inh 11µM*, Marburg entry inh inconclusive and FMDV inh -18%.
For O=C(Nc1ccccc1N1CCOCC1)c1cccc([N+](=O)[O-])c1 the results were SARS PLP yeast -4%, HCMV antiviral 0, Lassa entry inh 0%, HCV inh 11%, Marburg entry inh 6% and FMDV inh -13%.
`CN1/C(=C/C=C/c2n(C)c3cc([N+](=O)[O-])c([N+](=O)[O-])cc3[n+]2C)C(C)(C)c2ccccc21` gave HCMV antiviral -67* and FMDV inh inconclusive.
For Cc1ccc(-c2nc3c(c(=O)[nH]c(=O)n3CC(C)C)n2CC(C)C)cc1[N+](=O)[O-] the results were SARS PLP yeast -5%, HCMV antiviral -62*, Lassa entry inh inconclusive, HCV inh inconclusive, Marburg entry inh inconclusive and FMDV inh -27%.
Screening CCC1CN(CCNC(=O)c2ccc3c(c2)OCCO3)Cc2cc(OC)ccc2O1 (stereo not given) returned FMDV inh 8%.
`Cc1ccc(C)c(NC(=O)Cn2c(=O)n(CCC(C)C)c(=O)c3cccnc32)c1` gave HCMV antiviral 15, Marburg entry inh 17%[46.1 µM] and FMDV inh 10%.

Bioassay records: PubChem, National Center for Advancing Translational Sciences (NCATS)
